{"source": "PubChem BioAssay AID1671190", "about": "(National Center for Advancing Translational Sciences (NCATS), 2021)", "note": "Where “and” joins values, the source holds several entries; their conditions need not be identical. Equal entries are not always repeated. About 6,100 (1.1%) of roughly 580,000 compounds were called active. Where a call stands in place of a potency, no number is given. Not shown: some 15% with an inconclusive outcome. Calls follow the shape of the dose curve; as a rule, active = well fitted inhibition curve with a large enough effect; inconclusive = small, poorly fitted or top-dose-only effect, or another doubt; inactive = no such curve, though single readings can be large or run the other way. For the sample, actives were picked, then their nearest neighbours and some compounds at random. Potency is read from the fitted curve at half-maximal effect.", "data": [{"molecular_target": "Polyunsaturated fatty acid lipoxygenase ALOX12 (Homo sapiens) (UniProt P18054)", "sequence (P18054 whole entry, looked up)": "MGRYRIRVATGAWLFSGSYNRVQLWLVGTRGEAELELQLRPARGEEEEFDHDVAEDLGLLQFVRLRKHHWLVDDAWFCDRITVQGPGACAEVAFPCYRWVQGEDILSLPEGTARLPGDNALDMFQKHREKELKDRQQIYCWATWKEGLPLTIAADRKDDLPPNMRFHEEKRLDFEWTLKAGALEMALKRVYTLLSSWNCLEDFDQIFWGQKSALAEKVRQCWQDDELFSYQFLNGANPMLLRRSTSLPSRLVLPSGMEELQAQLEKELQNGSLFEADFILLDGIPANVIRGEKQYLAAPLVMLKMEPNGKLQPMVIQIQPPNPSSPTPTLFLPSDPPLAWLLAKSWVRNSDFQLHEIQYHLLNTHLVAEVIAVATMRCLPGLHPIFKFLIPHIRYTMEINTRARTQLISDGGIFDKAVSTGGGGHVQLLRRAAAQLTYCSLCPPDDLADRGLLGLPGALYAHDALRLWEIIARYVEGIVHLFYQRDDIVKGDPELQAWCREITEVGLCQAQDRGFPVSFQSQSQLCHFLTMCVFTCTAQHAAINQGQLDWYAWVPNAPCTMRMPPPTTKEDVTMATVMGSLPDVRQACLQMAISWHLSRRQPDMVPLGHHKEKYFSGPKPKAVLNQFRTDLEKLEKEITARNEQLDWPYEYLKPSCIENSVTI", "test": "Primary qHTS assay for inhibitors of human arachidonate 12S-lipoxygenase (ALOX12): Round 2", "details": "purified 12hLO, xylenol orange hydroperoxide absorbance; series mostly up to 108 µM", "summary_of_the_method": "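Purified human 12hLO at 150 nM in 25 mM Hepes, 0.01% Triton X-100, pH 7.0, preincubated 15 min at room temperature with compound. Reaction started with 40 uM arachidonic acid, 30 min at room temperature. Hydroperoxide measured by Fe-xylenol orange, 573/405 nm absorbance ratio.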", "values": [{"smiles": "O=C1C(=O)N(CCCN2CCOCC2)C(c2ccc([N+](=O)[O-])cc2)/C1=C(\\O)c1ccc2c(c1)OCCO2", "note": "(stereo unspecified)", "Potency": "inactive"}, {"smiles": "Cc1ccc(C)c(N2CCN(c3ccc4cc(S(=O)(=O)N5CCC(C)CC5)ccc4n3)CC2)c1", "Potency": "50.1 µM (active)"}, {"smiles": "CC(C)(C)C1C/C(=C/c2ccco2)C(=O)/C(=C/c2ccco2)C1", "note": "(stereo unspecified)", "Potency": "39.8 µM (active)"}, {"smiles": "CCOc1ccc(C(=O)NC(=S)Nc2ccc(N3CCOCC3)c(Cl)c2)cc1[N+](=O)[O-]", "Potency": "14.1 µM (active)"}, {"smiles": "Cc1ccc(/C=C/C(=O)Nc2ccc([N+](=O)[O-])c(NC(=O)/C=C/c3ccc(C)o3)c2)o1", "Potency": "6.31 µM (active)"}, {"smiles": "COc1cccc(S(=O)(=O)N2CCCCCCNC(=O)[C@@H]3CCC[C@@H]32)c1", "Potency": "inactive"}, {"smiles": "O=C(OCc1ccccc1)N1CCOCC12CCN(Cc1cccc(O)c1)CC2", "Potency": "inactive"}, {"smiles": "CC/C(=N/N=C(/CC)c1ccccc1)c1ccccc1", "Potency": "inactive"}, {"smiles": "Cc1ccc(S(=O)(=O)N2CCCC(C(=O)O)C2)cc1F", "note": "(stereo unspecified)", "Potency": "inactive"}, {"smiles": "O=C1C(Cl)=C(Oc2ccccc2)C(=O)c2ccccc21", "Potency": "11.2 µM (active)"}, {"smiles": "COCCn1c(SCc2cccc(Br)c2)nnc1-c1ccccc1", "Potency": "inactive"}, {"smiles": "CCCCc1ccc(Nc2nnc(SCC(=O)NC(C)C)s2)cc1", "Potency": "inactive"}, {"smiles": "CCCCn1c2ccccc2c2nnc(SCc3ccc(F)cc3)nc21", "Potency": "inactive"}, {"smiles": "CC1CC(=O)Nc2ccccc2N1S(=O)(=O)c1cccs1", "note": "(stereo unspecified)", "Potency": "inactive"}, {"smiles": "C=CCOc1cccc(C2C(C(=O)c3ccc(C)o3)=C(O)C(=O)N2CCN2CCOCC2)c1", "note": "(stereo unspecified)", "Potency": "inactive"}, {"smiles": "CCN(CC)c1nc2ccccc2nc1C(=O)Nc1cc(OC)ccc1OC", "Potency": "inactive"}, {"smiles": "Cc1oc(-c2ccccc2)nc1C(=O)NC(C1CC1)C1CC1", "Potency": "inactive"}, {"smiles": "O=C(Cn1ccc2cc(Cl)ccc21)Nc1ccc2[nH]ccc2c1", "Potency": "inactive"}, {"smiles": "NC(=O)c1c(Nc2nc3c(F)cccc3s2)sc2c1CCCC2", "Potency": "28.2 µM (active)"}, {"smiles": "Cc1ccc(N(CC(=O)Nc2cc(C)cc(C)c2)S(=O)(=O)c2cccc3nonc23)cc1", "Potency": "inactive"}, {"smiles": "CCN1C(=O)COc2ccc(NC(=O)c3cc(=O)c4cc(Cl)c(C)cc4o3)cc21", "Potency": "inactive"}, {"smiles": "O=C1NS(=O)(=O)c2ccccc21", "Potency": "12.6 µM (active)"}, {"smiles": "CCCCOCCCNC(=O)c1cccc(C#N)c1", "Potency": "inactive"}, {"smiles": "Cc1nnc(SCC(=O)Nc2sc3c(c2C#N)CCCC3)n1CC(C)C", "Potency": "inactive"}, {"smiles": "COc1ccc(Nc2ccccc2)cc1", "Potency": "35.5 µM (active)"}, {"smiles": "Cc1ccc(NC(=O)C2Cc3ccccc3O2)cc1S(N)(=O)=O", "note": "(stereo unspecified)", "Potency": "inactive"}, {"smiles": "CCCn1nc(C(=O)N(CCOC)Cc2cccs2)c2ccccc2c1=O", "Potency": "inactive"}, {"smiles": "CCOC(=O)c1nc2ccccc2nc1NCc1ccc(C)cc1", "Potency": "inactive"}, {"smiles": "CC(=O)NC(NC(=S)Nc1c(C)n(C)n(-c2ccccc2)c1=O)C(Cl)(Cl)Cl", "note": "(stereo unspecified)", "Potency": "inactive"}, {"smiles": "O=C(Nc1ccc(Cl)nc1)c1ccc2cc[nH]c2n1", "activity change, negative = inhibition": "5.64% [at 12.5 µM] (inactive) and 1.76% [at 12.5 µM] (inactive)"}, {"smiles": "Cc1oc(-c2ccccc2)nc1C(=O)NCCCN1CCCC1=O", "Potency": "inactive"}]}]}
